15 compounds from ChEMBL document CHEMBL1961873, “Compounds: GSK PKIS; Assays: Nanosyn kinase panel” (2012) can be followed below.

“And” between values parts separate entries of the source, which are not always exact repeats. Identical values can stand only once.

For experiment [1], the target named is Glycogen synthase kinase-3 beta (Homo sapiens) (UniProt P49841). To be noted: at 1 µM.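 Note: reported values are mean percent inhibition of GSK3B.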
Experiment [2] deals with Homeodomain-interacting protein kinase 1 (Homo sapiens) (UniProt Q86Z02). Particulars: at 0.1 µM.
Experiment [3] shares this target. Particulars: at 1 µM.
In experiment [4] the target is T1, Homeodomain-interacting protein kinase 4 (Homo sapiens) (UniProt Q8NE63).
T1 sequence (whole entry): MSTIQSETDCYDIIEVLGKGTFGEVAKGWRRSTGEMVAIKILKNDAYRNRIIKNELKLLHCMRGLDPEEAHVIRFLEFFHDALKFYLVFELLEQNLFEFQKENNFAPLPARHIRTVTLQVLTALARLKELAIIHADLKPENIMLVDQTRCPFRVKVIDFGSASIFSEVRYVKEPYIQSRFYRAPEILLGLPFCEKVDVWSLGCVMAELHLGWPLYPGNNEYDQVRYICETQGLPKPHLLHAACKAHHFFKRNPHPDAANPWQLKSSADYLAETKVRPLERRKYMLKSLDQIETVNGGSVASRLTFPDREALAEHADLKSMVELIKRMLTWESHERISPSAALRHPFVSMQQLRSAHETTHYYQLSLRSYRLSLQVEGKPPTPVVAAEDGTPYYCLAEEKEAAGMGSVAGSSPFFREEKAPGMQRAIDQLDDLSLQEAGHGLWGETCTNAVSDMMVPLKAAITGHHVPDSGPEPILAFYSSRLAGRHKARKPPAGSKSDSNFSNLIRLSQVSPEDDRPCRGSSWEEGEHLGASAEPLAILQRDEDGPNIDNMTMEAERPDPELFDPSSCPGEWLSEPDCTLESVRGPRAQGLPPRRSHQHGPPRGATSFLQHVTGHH
To be noted: at 0.1 µM.

The target in experiment [5] is T1, Homeodomain-interacting protein kinase 4 (Homo sapiens). To be noted: at 1 µM.
In experiment [6] the target is Mitogen-activated protein kinase 9 (Homo sapiens) (UniProt P45984). To be noted: at 0.1 µM.
Experiment [7] has the same target. Particulars: at 1 µM.
Experiment [8] deals with Mitogen-activated protein kinase 1 (Homo sapiens) (UniProt P28482). To be noted: at 0.1 µM.
The target is the same in experiment [9]. Particulars: at 1 µM.
Experiment [10] has as its target Mitogen-activated protein kinase 3 (Homo sapiens) (UniProt P27361). To be noted: at 0.1 µM.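 Note: each value is a mean inhibition figure.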

Sequence of Mitogen-activated protein kinase 1 (Homo sapiens) (P28482 whole entry): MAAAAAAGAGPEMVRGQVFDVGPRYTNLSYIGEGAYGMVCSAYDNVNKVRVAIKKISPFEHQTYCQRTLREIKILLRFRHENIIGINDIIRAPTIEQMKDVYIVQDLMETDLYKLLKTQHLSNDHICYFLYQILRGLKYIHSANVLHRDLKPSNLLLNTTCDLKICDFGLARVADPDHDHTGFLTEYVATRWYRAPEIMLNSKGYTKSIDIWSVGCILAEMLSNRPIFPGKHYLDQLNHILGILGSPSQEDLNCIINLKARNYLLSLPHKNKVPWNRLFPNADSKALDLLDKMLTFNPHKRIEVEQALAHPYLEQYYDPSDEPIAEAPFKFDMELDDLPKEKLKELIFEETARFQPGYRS
Sequence of Mitogen-activated protein kinase 9 (Homo sapiens) (P45984 whole entry, looked up): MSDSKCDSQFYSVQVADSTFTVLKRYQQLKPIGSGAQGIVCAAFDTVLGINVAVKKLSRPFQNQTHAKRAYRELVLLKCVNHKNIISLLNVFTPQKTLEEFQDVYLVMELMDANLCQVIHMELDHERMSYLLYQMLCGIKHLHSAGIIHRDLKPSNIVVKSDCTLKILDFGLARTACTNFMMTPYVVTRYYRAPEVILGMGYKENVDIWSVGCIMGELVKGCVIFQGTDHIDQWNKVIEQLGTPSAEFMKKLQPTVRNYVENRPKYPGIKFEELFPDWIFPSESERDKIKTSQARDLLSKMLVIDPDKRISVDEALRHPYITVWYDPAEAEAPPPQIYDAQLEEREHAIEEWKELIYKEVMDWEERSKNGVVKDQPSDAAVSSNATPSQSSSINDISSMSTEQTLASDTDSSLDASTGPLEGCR
Sequence of Mitogen-activated protein kinase 3 (Homo sapiens) (P27361 whole entry): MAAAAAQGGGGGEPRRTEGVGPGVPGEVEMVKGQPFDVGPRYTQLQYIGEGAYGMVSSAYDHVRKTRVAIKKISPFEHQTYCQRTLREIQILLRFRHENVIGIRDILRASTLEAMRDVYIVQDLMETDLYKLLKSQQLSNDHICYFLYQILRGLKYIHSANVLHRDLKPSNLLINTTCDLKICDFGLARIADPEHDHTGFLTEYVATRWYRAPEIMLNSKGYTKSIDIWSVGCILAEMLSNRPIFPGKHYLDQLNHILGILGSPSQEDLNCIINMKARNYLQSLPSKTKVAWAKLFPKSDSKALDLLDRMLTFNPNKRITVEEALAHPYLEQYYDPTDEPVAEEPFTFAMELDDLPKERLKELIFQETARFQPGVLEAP
Sequence of Glycogen synthase kinase-3 beta (Homo sapiens) (P49841 whole entry, looked up): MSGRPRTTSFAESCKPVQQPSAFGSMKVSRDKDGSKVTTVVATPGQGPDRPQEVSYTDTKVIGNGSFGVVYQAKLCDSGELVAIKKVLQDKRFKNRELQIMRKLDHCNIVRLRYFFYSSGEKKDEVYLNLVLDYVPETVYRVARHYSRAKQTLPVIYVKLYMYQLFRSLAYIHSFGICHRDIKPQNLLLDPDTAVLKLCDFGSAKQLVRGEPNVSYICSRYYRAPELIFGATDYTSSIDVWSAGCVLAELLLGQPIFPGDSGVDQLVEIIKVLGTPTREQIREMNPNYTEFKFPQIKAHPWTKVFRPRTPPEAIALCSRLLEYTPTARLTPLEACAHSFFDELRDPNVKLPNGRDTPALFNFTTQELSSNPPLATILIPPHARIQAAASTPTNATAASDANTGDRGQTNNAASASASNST
Sequence of Homeodomain-interacting protein kinase 1 (Homo sapiens) (Q86Z02 whole entry, looked up): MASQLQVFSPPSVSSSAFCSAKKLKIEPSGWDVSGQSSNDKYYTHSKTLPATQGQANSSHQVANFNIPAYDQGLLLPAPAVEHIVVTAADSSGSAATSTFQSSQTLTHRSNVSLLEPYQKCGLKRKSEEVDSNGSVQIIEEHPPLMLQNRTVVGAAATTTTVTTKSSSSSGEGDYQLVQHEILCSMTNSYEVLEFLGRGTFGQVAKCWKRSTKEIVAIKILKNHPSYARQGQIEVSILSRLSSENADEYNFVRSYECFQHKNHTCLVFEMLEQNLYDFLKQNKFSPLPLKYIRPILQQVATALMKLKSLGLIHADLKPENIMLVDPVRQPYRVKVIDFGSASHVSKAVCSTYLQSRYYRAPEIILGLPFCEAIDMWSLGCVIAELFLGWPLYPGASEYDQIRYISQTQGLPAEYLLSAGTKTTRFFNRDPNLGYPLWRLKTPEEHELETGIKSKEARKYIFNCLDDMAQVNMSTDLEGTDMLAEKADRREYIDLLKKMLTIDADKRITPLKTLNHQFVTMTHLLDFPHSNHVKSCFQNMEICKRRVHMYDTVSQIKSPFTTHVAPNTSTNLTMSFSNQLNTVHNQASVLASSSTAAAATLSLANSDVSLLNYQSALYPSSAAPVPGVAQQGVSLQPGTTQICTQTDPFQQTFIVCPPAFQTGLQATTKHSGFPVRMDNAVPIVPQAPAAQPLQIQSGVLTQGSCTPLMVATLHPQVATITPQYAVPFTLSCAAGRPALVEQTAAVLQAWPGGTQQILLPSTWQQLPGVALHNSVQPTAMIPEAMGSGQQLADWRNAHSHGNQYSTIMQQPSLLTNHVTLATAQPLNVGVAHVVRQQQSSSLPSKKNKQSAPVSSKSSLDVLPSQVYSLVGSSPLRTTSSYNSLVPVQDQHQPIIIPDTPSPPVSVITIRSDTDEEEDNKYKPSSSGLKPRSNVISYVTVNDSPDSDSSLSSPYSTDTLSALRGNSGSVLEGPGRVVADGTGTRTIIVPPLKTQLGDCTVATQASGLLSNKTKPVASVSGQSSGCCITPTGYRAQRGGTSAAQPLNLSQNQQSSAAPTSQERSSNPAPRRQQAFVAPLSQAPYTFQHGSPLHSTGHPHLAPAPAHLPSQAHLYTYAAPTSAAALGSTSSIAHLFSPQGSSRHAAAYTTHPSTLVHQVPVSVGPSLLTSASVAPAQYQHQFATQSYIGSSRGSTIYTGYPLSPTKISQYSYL

In general, inhibition refers to the relative decrease from the control value, in per cent. Turning to `O=C(Nc1n[nH]c2nnc(-c3cccnc3)cc12)C1CC1`, the inhibition in experiment [1] is 81.5%; in [2], 33.6%; in experiment [3], 74%; in [4] it was 0.58%; in experiment [5], 8.84%; in experiment [6], 0.33%. Also, the inhibition in experiment [7] worked out at 1.3%; in [8], 0.58%; in experiment [9], 2.75%; in experiment [10], 0.53%.

`COc1cc(Nc2ncc(-c3ccccc3)o2)cc(OC)c1`: the inhibition in [1] came to 11.5%; in [2], 1.55%; in experiment [3], 17.1%; in experiment [4] it was 2.58%; in experiment [5] it was 12.5%; in [6], 3.25%. The inhibition in experiment [7] was found to be 3.23%; in [8], 10.2%; in [9], 6.06%; in experiment [10], 5.39%.

For `COc1cc(N2CCN(C(C)C)CC2)ccc1Nc1nc(Nc2cccc(F)c2C(=O)O)c2cc[nH]c2n1`, the inhibition in experiment [1] stood at 6.19%; in [2], 4.97%; in [3] it was 23.6%; in experiment [4], 5.89%; in experiment [5], 22.7%; in experiment [6] it was 26.4%. The inhibition in experiment [7] came to 72.5%; in experiment [8] it was 5.18%; in [9], 6.34%; in [10], 5.83%.

On to `Nc1ncnc2occ(-c3ccc(NC(=O)Nc4cc(C(F)(F)F)ccc4F)cc3)c12`, for which the inhibition in experiment [1] was 17% and 5.38%; in experiment [2], 5.43% and -2.68%; in [3], 37.4% and 21.6%; in experiment [4] it was 60.9% and 51.1%; in experiment [5] it was 78.3% and 77.3%; in experiment [6] it was 4.06% and -9.27%. In addition, the inhibition was 21.3% and 4.35% in experiment [7]; 1.97% and -3.05% in [8]; 1.72% and -1.67% in [9]; 0.93% and 0.1% in [10].

Take `COc1ccc2ncn(-c3cc(O[C@H](C)c4ccccc4C(F)(F)F)c(C(N)=O)s3)c2c1`: the inhibition in experiment [1] was 4.75%; in experiment [2] it was -2.12%; in experiment [3], 2.1%; in [4], -0.89%; in [5] it was 3.28%; in experiment [6], 0.32%. Also, the inhibition in [7] is -1.29%; in experiment [8] it was -1.88%; in experiment [9], -0.49%; in experiment [10] it was -0.86%.

`COc1ccccc1-c1cc(/C=C2\C(=O)Nc3ncc(Br)cc32)cc(Br)c1O`: the inhibition was determined as 8.88% in experiment [1]; 0.74% in [2]; 7.53% in [3]; 0.6% in experiment [4]; 10.9% in experiment [5]; 3.44% in experiment [6]. Moreover, the inhibition in experiment [7] was 8.54%; in experiment [8] it was 3.26%; in experiment [9], 4.68%; in experiment [10], 4.03%.

As to `COc1cccc(Nc2nccc(-c3cnn4ncccc34)n2)c1`, the inhibition was 79% in [1]; 88.9% in experiment [2]; 92.6% in experiment [3]; 56.4% in experiment [4]; 87.3% in experiment [5]; 9.47% in experiment [6]. Further, the inhibition in experiment [7] was 46.2%; in experiment [8], 2.75%; in [9], 26.5%; in [10], 1.68%.

Turning to `N#Cc1ccc2c(-c3ccnc(NC4CC4)n3)c(-c3ccc(F)cc3)nn2c1`, the inhibition in experiment [1] is 45.1%; in experiment [2] it was -2.11%; in experiment [3], 0.75%; in experiment [4], -0.93%; in [5], -1.01%; in experiment [6], 17.2%. The inhibition in experiment [7] was 71.1%; in experiment [8] it was 1.33%; in experiment [9] it was 4.26%; in [10], 0.07%.

Turning to `CN1CCC(C(=O)Nc2n[nH]c3nc(-c4ccc(O)cc4)c(Br)cc23)CC1`, the inhibition in [2] is 2.86% and -1.65%; in [3], 20.1% and 19.3%; in experiment [4], 0.89% and 1.06%; in experiment [5], 5.87% and 4.37%; in [6], 5.88% and 4.7%; in experiment [7], 16.6% and 13.9%. Also, the inhibition in experiment [8] is 6.51% and 1.55%; in experiment [9] it was 12.1% and 3.95%; in [10], 5.16% and 1.61%.

Turning to `CCN1CCC(C(=O)Nc2n[nH]c3nnc(-c4cccc(F)c4F)cc23)CC1`, the inhibition in experiment [1] was 88.7%; in experiment [2] it was -1.08%; in experiment [3], 2.33%; in experiment [4], 0.85%; in [5] it was 4.09%; in experiment [6], -0.81%. Besides, the inhibition in experiment [7] is 1.88%; in [8], -0.1%; in experiment [9], 0.83%; in [10], -2.77%.

For `O=C(O[C@H]1CN[C@H](C#Cc2cc3ncnc(Nc4ccc(OCc5cccc(F)c5)c(Cl)c4)c3s2)C1)N1CCOCC1`, the inhibition in [1] amounted to 4.2%; in experiment [2], 1.86%; in [3], 0.81%; in [4] it was 2.71%; in [5], 4.99%; in experiment [6], 3.19%. In addition, the inhibition in experiment [7] came to 7.19%; in experiment [8], 7.72%; in [9] it was 5.38%; in experiment [10] it was 4.82%.

Turning to `Cn1c(-c2nonc2N)nc2cnccc21`, the inhibition in [1] amounted to 41.6%; in experiment [2], 0.83%; in experiment [3] it was 13.9%; in experiment [4], 0.63%; in [5], 4.4%; in experiment [6] it was 0.7%. For the same compound, the inhibition in [7] was 4.16%; in [8], -1.97%; in [9], 2.95%; in [10] it was 0.55%.

On to `Nc1nonc1-c1nc2cnccc2n1C1CC1`, for which the inhibition was 68.1% and 62.1% in [1]; 0.55% and 0.39% in [2]; 17.3% and 12.3% in experiment [3]; 3.8% and -0.76% in experiment [4]; 11.1% and 7.82% in [5]; 3.59% and 0.44% in [6]. The inhibition in experiment [7] was 6.52% and 2.72%; in experiment [8], 3.14% and 2.36%; in experiment [9], 7.51% and 3.94%; in experiment [10], 4.9% and 2.96%.

For the compound `Fc1ccc(Nc2nccc(-c3c(-c4ccc(C(F)(F)F)cc4)nn4ncccc34)n2)cc1F`, the inhibition was found to be 3.82% in experiment [1]; 0.15% in [2]; 4.43% in experiment [3]; 0.47% in experiment [4]; 3.47% in experiment [5]; 1.98% in experiment [6]. Besides, the inhibition in experiment [7] was found to be 3.63%; in experiment [8] it was 3.91%; in experiment [9], 4.05%; in experiment [10], 1.81%.

For the compound `Cc1cc(O)cc(C)c1/C=C/c1cncc(C(=O)OC(C)(C)C)c1`, the inhibition in experiment [1] came out at 7.76%; in [2] it was 2.63%; in experiment [3] it was 7.33%; in experiment [4] it was 1.55%; in experiment [5], 2.43%; in experiment [6], 1.52%. For the same compound, the inhibition in experiment [7] was 1.71%; in [8], 2.41%; in [9], 4.61%; in experiment [10] it was 1.22%.
